From PubChem BioAssay (Tox21)
Where “and” joins values, the source holds several entries; their conditions need not be identical. Identical values can stand only once. Results filed as inconclusive are left out. Where a structure was tested more than once in an assay, its records may differ in their call. Calls of active or inactive are those of the source. Unless noted, calls come from the whole dose curve; as a rule, active = well fitted curve in the direction sought with a large enough effect in the repeat runs; inconclusive = weak or mixed curves; inactive = no such curve, though single readings can be large; an effect the other way counts as inactive or inconclusive.

Legend:
[1] = target: Aryl hydrocarbon receptor (Homo sapiens) (UniProt P35869); assay: qHTS assay to identify small molecule that activate the aryl hydrocarbon receptor (AhR) signaling pathway (AID 743085); note: nearly all actives have a fitted effect of over 15% in size; note: potency is the fitted concentration of half-maximal effect;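 for activation: HG2L7.5c1 human HepG2 liver cells with stably integrated DRE-driven firefly reporter; series mostly up to about 70 µM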
Aryl hydrocarbon receptor (Homo sapiens), sequence (P35869 whole entry, looked up): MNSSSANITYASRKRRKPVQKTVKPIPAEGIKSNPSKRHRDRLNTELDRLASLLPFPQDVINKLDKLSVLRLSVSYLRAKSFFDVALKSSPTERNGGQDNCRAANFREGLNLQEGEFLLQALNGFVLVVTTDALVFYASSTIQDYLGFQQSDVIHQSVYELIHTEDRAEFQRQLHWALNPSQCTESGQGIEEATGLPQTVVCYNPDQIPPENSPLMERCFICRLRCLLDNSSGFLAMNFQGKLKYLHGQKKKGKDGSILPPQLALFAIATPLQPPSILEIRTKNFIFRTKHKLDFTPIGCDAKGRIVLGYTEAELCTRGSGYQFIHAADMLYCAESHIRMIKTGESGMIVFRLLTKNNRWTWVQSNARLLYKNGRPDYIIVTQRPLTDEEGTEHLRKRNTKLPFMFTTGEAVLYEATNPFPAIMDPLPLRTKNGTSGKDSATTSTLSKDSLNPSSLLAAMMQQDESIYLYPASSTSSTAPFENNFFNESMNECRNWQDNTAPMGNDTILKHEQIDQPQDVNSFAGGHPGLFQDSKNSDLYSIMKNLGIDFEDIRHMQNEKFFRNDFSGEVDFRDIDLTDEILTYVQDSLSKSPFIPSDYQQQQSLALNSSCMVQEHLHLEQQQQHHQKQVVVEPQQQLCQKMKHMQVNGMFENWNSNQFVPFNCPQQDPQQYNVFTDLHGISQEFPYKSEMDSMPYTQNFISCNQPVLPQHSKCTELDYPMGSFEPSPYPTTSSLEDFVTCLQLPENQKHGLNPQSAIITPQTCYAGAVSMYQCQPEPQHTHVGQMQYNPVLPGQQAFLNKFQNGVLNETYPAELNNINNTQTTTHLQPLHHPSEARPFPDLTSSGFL
Method in brief: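 HepG2 cells (HG2L7.5c1) stably carrying a firefly luciferase reporter driven by 20 dioxin responsive elements were exposed to compound for 24 h at 37C after a 5 h settling period; luminescence rise (ONE-Glo) indicated activation.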

[2] = qHTS assay to identify small molecule that activate the aryl hydrocarbon receptor (AhR) signaling pathway - cell viability counter screen (AID 743086); note: nearly all actives have a fitted effect of over 45% in size; note: potency is the fitted concentration of half-maximal effect
Method in brief: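 HepG2-AhR-luc (HG2L7.5c1) cells, 4000/well, were preincubated 5 h at 37C, exposed to compound in qHTS format for 24 hr at 37C, then given CellTiter-Fluor for 30 min; viability was read as fluorescence in the reporter wells.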

[3] = qHTS assay for small molecule agonists of the antioxidant response element (ARE) signaling pathway (AID 743202; active = well fitted activation curve with a large enough effect in the signal ratio in the repeat runs, not every such curve was filed as active; the % refers to the signal ratio; note: potency is the fitted concentration of half-maximal effect)
Method in brief: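 Following a 16 h, 37 C exposure of reporter HepG2 cells (ARE-driven beta-lactamase, 2,000 cells/well) to compounds, FRET substrate was applied for 2 h at room temperature and fluorescence intensity recorded.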

[4] = qHTS assay for small molecule agonists of the antioxidant response element (ARE) signaling pathway - cell viability counter screen (AID 743203; calls by dose curve; note: nearly all actives have a fitted effect of over 55% in size; note: potency is the fitted concentration of half-maximal effect)
Method in brief: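 Viability counter screen: CellTiter-Glo luminescence, read after 30 min at room temperature, in ARE-bla HepG2 wells. Compound exposure lasted 16 h at 37C/5% CO2, following a 5 h pre-incubation of the cells after plating.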

[5] = qHTS assay for small molecule activators of the heat shock response signaling pathway - cell viability counter screen (AID 743209); note: nearly all actives have a fitted effect of over 50% in size; note: potency is the fitted concentration of half-maximal effect
Method in brief: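 Cytotoxicity counter screen run in the same wells as the heat-shock bla reporter assay: HeLa HSE-bla cells, 5 h compound exposure at 37 C, viability read by CellTiter-Glo luminescence.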

[6] = qHTS assay for small molecule activators of the heat shock response signaling pathway (AID 743210; active = well fitted activation curve with a large enough effect in the signal ratio in the repeat runs, with a control signal flat, not every such curve was filed as active; the % refers to the signal ratio; note: series mostly up to about 63 µM)
Method in brief: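 Heat shock element–beta-lactamase HeLa reporter cells; qHTS with compounds for 5 h at 37 C; detection by FRET substrate fluorescence after 2.5 h at RT.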

[7] = qHTS assay to identify small molecule agonists of the peroxisome proliferator-activated receptor delta (PPARd) signaling pathway - cell viability counter screen (AID 743211); note: nearly all actives have a fitted effect of over 55% in size; note: potency is the fitted concentration of half-maximal effect
Method in brief: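 PPARd-bla HEK293H cells (UAS-beta-lactamase reporter) were treated with compounds for 17 h at 37 C. Viability was then read in the same wells by CellTiter-Glo luminescence after 30 min at room temperature.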

[8] = qHTS assay to identify small molecule antagonists of the peroxisome proliferator-activated receptor delta (PPARd) signaling pathway - cell viability counter screen (AID 743213); note: nearly all actives have a fitted effect of over 50% in size; note: potency is the fitted concentration of half-maximal effect
Method in brief: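 PPARd-bla HEK293H cells were treated with compounds plus agonist L165041 (300 nM final) for 17 h at 37 C. Viability was then read in the same wells by CellTiter-Glo luminescence after 30 min at room temperature.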

[9] = target: Bile acid receptor (Homo sapiens) (UniProt Q96RI1); assay: qHTS assay to identify small molecule antagonists of the farnesoid-X-receptor (FXR) signaling pathway (AID 743217; active = well fitted inhibition curve with a large enough effect in the signal ratio in the repeat runs, not every such curve was filed as active; the % refers to the signal ratio)
Bile acid receptor (Homo sapiens), sequence (Q96RI1 whole entry, looked up): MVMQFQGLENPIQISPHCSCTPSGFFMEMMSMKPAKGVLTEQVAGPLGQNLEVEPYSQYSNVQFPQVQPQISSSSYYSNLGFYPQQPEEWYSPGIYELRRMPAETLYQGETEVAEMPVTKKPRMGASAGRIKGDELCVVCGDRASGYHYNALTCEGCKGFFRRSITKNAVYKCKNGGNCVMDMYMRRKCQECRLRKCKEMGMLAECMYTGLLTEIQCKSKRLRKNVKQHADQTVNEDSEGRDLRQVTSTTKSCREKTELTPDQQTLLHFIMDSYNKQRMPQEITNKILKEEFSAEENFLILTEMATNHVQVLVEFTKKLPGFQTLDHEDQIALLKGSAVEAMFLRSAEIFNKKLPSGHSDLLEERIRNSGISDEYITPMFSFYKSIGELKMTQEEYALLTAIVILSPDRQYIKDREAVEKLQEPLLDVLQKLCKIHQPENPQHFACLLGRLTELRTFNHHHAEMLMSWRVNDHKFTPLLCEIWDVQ
Method in brief: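 Antagonist mode: chenodeoxycholic acid at 50 uM final stimulates a UAS-driven beta-lactamase reporter in HEK 293T FXR-bla cells during 16 h, 37C compound exposure. Read-out is FRET substrate fluorescence after 2 h at room temperature.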

[10] = qHTS assay to identify small molecule agonists of the farnesoid-X-receptor (FXR) signaling pathway - cell viability counter screen (AID 743218); note: nearly all actives have a fitted effect of over 45% in size; note: potency is the fitted concentration of half-maximal effect
Method in brief: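 Viability counter screen in the same wells: CellTiter-Glo luminescence, 30 min room-temperature incubation, measured after the beta-lactamase read. Cells were GeneBLAzer FXR-UAS-bla HEK 293T, compound-treated 16 h at 37C.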

[11] = target: Bile acid receptor (Homo sapiens) (UniProt Q96RI1); assay: qHTS assay to identify small molecule agonists of the farnesoid-X-receptor (FXR) signaling pathway (AID 743220; active = well fitted activation curve with a large enough effect in the signal ratio in the repeat runs, not every such curve was filed as active; the % refers to the signal ratio)
Method in brief: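 FXR-UAS-bla HEK 293T cells carrying a UAS-driven beta-lactamase reporter were plated for 5 h at 37C/5% CO2, then exposed to DMSO-dissolved Tox21 10K compounds for 16 h at 37C. A LiveBLAzer B/G FRET substrate was loaded for 2 h at room temperature before fluorescence reading.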

[12] = qHTS assay to identify small molecule antagonists of the farnesoid-X-receptor (FXR) signaling pathway - cell viability counter screen (AID 743221; active = well fitted cell-killing curve with a large enough effect in the repeat runs, not every such curve was filed as active; note: nearly all actives have a fitted effect of over 50% in size; note: potency is the fitted concentration of half-maximal effect)
Method in brief: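 FXR-UAS-bla HEK 293T cells were treated with test compounds plus chenodeoxycholic acid (50 uM final) for 16 h at 37 C. Cell viability in the same wells was then read as CellTiter-Glo luminescence after 30 min at room temperature.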

[13] = target: Vitamin D3 receptor (Homo sapiens) (UniProt P11473); assay: qHTS assay to identify small molecule agonists of the vitamin D receptor (VDR) signaling pathway (AID 743222; calls by dose curve)
Vitamin D3 receptor (Homo sapiens), sequence (P11473 whole entry, looked up): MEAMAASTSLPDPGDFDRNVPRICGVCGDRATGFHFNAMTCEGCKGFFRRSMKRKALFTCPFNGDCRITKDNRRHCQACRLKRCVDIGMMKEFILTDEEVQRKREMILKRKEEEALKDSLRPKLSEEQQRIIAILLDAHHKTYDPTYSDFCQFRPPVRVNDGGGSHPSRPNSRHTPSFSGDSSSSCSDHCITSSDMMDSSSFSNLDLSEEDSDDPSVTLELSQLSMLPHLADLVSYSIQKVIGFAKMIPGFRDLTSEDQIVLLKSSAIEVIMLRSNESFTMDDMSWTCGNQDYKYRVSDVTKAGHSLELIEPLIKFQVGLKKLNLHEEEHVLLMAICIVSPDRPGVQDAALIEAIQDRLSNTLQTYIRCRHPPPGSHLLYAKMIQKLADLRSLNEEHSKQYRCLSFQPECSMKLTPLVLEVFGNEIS
Method in brief: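 Agonist mode, beta-lactamase reporter: fluorescence from LiveBLAzer B/G FRET substrate (2 h, room temperature) read after 16 h compound treatment at 37 C of VDR-bla cells, which were pre-incubated 4 h after seeding.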

[14] = target: Vitamin D3 receptor (Homo sapiens) (UniProt P11473); assay: qHTS assay to identify small molecule antagonists of the vitamin D receptor (VDR) signaling pathway (AID 743223; active = well fitted inhibition curve with a large enough effect in the signal ratio in the repeat runs, not every such curve was filed as active; the % refers to the signal ratio; note: potency is the fitted concentration of half-maximal effect)
Method in brief: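 VDR-bla cells were plated, incubated 4 h at 37C, then given compound and 1alpha,25-dihydroxyvitamin D3 (3 nM final). After 16 h at 37C, LiveBLAzer B/G FRET substrate was added for 2 h at room temperature and fluorescence read.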

[15] = qHTS assay to identify small molecule agonists of the vitamin D receptor (VDR) signaling pathway - cell viability counter screen (AID 743224); note: nearly all actives have a fitted effect of over 50% in size; note: potency is the fitted concentration of half-maximal effect
Method in brief: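 Counter screen run in the same wells as the VDR-bla reporter assay: CellTiter-Glo luminescence, 30 min at room temperature, after 16 h compound treatment at 37C of cells pre-plated for 4 h.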

[16] = qHTS assay to identify small molecule antagonists of the peroxisome proliferator-activated receptor gamma (PPARg) signaling pathway - cell viability counter screen (AID 743194); conditions: Potency: co-treated with 50 nM rosiglitazone; note: nearly all actives have a fitted effect of over 55% in size; note: potency is the fitted concentration of half-maximal effect
Method in brief: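 PPARg-UAS-bla HEK293H cells were plated, rested 5 h at 37 C, then treated with compounds plus rosiglitazone (50 nM final) for 17 h at 37 C; viability was then read by CellTiter-Glo luminescence after 30 min at room temperature.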

[17] = target: Peroxisome proliferator-activated receptor gamma (Homo sapiens) (UniProt P37231); assay: qHTS assay to identify small molecule agonists of the peroxisome proliferator-activated receptor gamma (PPARg) signaling pathway (AID 743094; active = well fitted activation curve with a large enough effect in the signal ratio in the repeat runs, not every such curve was filed as active; the % refers to the signal ratio)
Peroxisome proliferator-activated receptor gamma (Homo sapiens), sequence (P37231 whole entry, looked up): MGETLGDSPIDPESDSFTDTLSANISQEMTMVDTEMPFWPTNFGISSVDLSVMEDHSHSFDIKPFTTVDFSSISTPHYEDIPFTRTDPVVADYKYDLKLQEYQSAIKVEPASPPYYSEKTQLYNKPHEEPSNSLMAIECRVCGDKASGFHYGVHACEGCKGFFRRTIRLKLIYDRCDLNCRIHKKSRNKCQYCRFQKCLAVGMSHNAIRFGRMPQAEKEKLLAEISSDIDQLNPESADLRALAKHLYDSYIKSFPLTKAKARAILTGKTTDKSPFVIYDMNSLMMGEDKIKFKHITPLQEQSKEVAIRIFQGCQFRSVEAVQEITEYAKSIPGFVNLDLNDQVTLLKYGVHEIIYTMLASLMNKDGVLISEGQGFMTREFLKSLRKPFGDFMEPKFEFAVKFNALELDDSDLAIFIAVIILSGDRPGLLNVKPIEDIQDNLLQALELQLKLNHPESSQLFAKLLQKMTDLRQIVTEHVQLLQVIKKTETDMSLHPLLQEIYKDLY
Method in brief: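 Agonist activity was taken from a beta-lactamase reporter (FRET substrate, 1 h at room temperature) in HEK293H cells carrying a PPARg UAS-bla construct. Compounds in DMSO were incubated 17 h at 37C after a 5 h cell pre-incubation.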

[18] = target: Peroxisome proliferator-activated receptor delta (Homo sapiens) (UniProt Q03181); assay: qHTS assay to identify small molecule agonists of the peroxisome proliferator-activated receptor delta (PPARd) signaling pathway (AID 743212; calls by dose curve)
Peroxisome proliferator-activated receptor delta (Homo sapiens), sequence (Q03181 whole entry, looked up): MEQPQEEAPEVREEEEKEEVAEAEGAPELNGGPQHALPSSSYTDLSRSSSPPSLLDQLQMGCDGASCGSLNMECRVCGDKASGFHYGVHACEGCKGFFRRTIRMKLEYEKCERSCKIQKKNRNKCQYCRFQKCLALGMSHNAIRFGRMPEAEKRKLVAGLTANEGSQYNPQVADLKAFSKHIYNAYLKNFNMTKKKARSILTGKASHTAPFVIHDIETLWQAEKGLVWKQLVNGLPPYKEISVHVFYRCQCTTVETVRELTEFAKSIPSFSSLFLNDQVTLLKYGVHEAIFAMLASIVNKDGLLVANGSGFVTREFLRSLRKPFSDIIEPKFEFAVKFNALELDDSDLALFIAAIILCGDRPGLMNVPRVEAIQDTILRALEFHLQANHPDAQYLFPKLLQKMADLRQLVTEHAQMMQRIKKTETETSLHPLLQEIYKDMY
Method in brief: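 Beta-lactamase reporter read by fluorescence (LiveBLAzer B/G FRET, 2 h, room temperature). Test agents, in DMSO, incubated at 37 C with PPARd-bla HEK293H cells.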

[19] = target: Peroxisome proliferator-activated receptor delta (Homo sapiens) (UniProt Q03181); assay: qHTS assay to identify small molecule antagonists of the peroxisome proliferator-activated receptor delta (PPARd) signaling pathway (AID 743215; active = well fitted inhibition curve with a large enough effect in the signal ratio in the repeat runs, not every such curve was filed as active; the % refers to the signal ratio;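 note: cells stimulated with agonist L165041 at 300 nM final during compound exposure; series mostly up to about 62 µM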)
Method in brief: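 Agonist L165041 (300 nM final) added with compound to PPARd-bla HEK293H UAS-bla reporter cells; 17 h incubation at 37 C. Read-out: LiveBLAzer FRET substrate, 2 h at room temperature, fluorescence intensity.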

[20] = target: Peroxisome proliferator-activated receptor gamma (Homo sapiens) (UniProt P37231); assay: qHTS assay to identify small molecule antagonists of the peroxisome proliferator-activated receptor gamma (PPARg) signaling pathway (AID 743191; calls by dose curve; note: nearly all actives have a fitted effect of over 30% in size; note: potency is the fitted concentration of half-maximal effect)
Method in brief: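 GeneBLAzer PPARg UAS-bla HEK293H cells carrying a UAS-driven beta-lactamase reporter were plated at 3000 cells/well, preincubated 5 h at 37C, then given compound for 17 h at 37C; LiveBLAzer B/G FRET substrate was read after 1 h at room temperature.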

Measured: Potency

CC(C)(C)c1ccc(CCOc2ncnc3ccccc23)cc1
inactive: [1] | [2] | [3] | [4] | [5] | [6] | [7] | [8] | [9] | [10] | [11] | [12] | [13] | [14] | [15]

O=C(CCl)CCl
active: [16] 21.9 µM | [3] 14.2 µM | [4] 19.3 µM
inactive: [1] | [2] | [6] | [8] | [12] | [13] | [14] | [15]
inactive and 54.9 µM (active): [7] | [10]
inactive and 12.3 µM (active): [5]

O=C=NC1CCCCC1
active: [1] 54.6 µM
inactive: [2] | [17] | [3] | [4] | [6] | [7] | [18] | [19] | [9] | [11] | [12] | [13] | [14] | [15]

CC1(C)[C@H](C(=O)O[C@H](C#N)c2cccc(Oc3ccccc3)c2)[C@@H]1C=C(Br)Br
inactive: [1] | [2] | [16] | [4] | [5] | [7] | [8] | [12] | [15]

O=C(Cc1ccccc1)c1ccccc1
inactive: [1] | [2] | [16] | [3] | [4] | [5] | [6] | [7] | [8] | [9] | [10] | [11] | [12] | [13] | [14]

O=[N+]([O-])c1cc(Cl)c(Cl)cc1Cl
inactive: [1] | [2] | [17] | [4] | [6] | [7] | [10] | [12] | [13] | [14]

CC(C)(C)NCC(O)c1cc(Cl)c(N)c(C(F)(F)F)c1 (stereo not given)
inactive: [1] | [17] | [20] | [16] | [3] | [4] | [5] | [6] | [7] | [18] | [8] | [10] | [12] | [13] | [14] | [15]

CC(Oc1cc(Cl)c(Cl)cc1Cl)C(=O)O (stereo not given)
inactive: [1] | [2] | [16] | [4] | [5] | [6] | [7] | [9] | [10] | [11] | [12] | [15]

O=C(NC(=O)c1cc(F)c(F)cc1Cl)Nc1cc(F)ccc1N1CCC(C(=O)O)CC1
active: [20] 1.9 µM
inactive: [1] | [2] | [3] | [4] | [5] | [6] | [18] | [8] | [19] | [10] | [12] | [13] | [14] | [15]

C[CH2][Hg][S]c1ccccc1C(=O)O
active: [2] 16.8 µM and 6.86 µM | [16] 2.45 µM and 8.41 µM | [4] 1.72 µM and 5.96 µM | [7] 871 nM and 2.11 µM | [8] 2.19 µM and 1.68 µM | [10] 1.55 µM and 2.66 µM | [12] 6.92 µM and 4.22 µM | [14] 3.38 µM | [15] 1.23 µM and 2.11 µM
inactive: [1] | [13]

[Cl-].[Cl-].[Hg+2]
inactive: [1]
active: [2] 6.08 µM and 54.5 µM | [16] 21.8 µM and 21.9 µM | [4] 19.2 µM and 12.2 µM | [7] 1.73 µM and 2.19 µM | [8] 2.44 µM and 1.74 µM | [10] 2.74 µM and 9.77 µM | [12] 2.18 µM and 3.47 µM

CCCCNC(=O)OCC#CI
inactive: [1] | [2] | [5] | [9] | [11] | [12]
active: [4] 21.7 µM | [15] 48.7 µM and 43.6 µM

C=CC(C)(CCC=C(C)C)OC(=O)c1ccccc1N (stereo not given)
inactive: [1] | [2] | [3] | [4] | [5] | [6] | [7] | [8] | [10] | [12] | [13] | [14] | [15]

O=C(O)C(F)(F)C(F)(F)C(F)(F)C(F)(F)C(F)(F)F
inactive: [1] | [17] | [3] | [4] | [5] | [6] | [7] | [8] | [19] | [10] | [12] | [13] | [14] | [15]

Cc1ccc2c(C)cccc2c1
inactive: [1] | [2] | [20] | [16] | [4] | [5] | [6] | [7] | [18] | [8] | [19] | [10] | [12] | [13] | [15]

C=CCN1C[C@H](C)N([C@H](c2ccc(C(=O)N(CC)CC)cc2)c2cccc(OC)c2)C[C@H]1C
inactive: [1] | [2] | [20] | [16] | [4] | [5] | [6] | [7] | [18] | [8] | [19] | [10] | [12] | [13] | [14]

Cc1cccc(C)c1NC1=NCCCS1
inactive: [1] | [2] | [16] | [4] | [5] | [6] | [7] | [18] | [8] | [19] | [10] | [12] | [13] | [14] | [15]
